Screens as filed in PubChem BioAssay.
AI-2 QS modul: Vibrio harveyi AI-2 quorum sensing modulators, primary screen, JMH597 strain, luminescence/OD600 ratio | activity change, % at 7.5 µM | AID 2094, 2009 | 300,000 tested, 0.4% active | Vibrio harveyi JMH597 AI-2 luminescence/OD600 ratio, 9 h; active compounds read low; strain lacks LuxN and CqsS sensors; 0 = neutral-control median; in the data active = activity change below about -75%, passing the limit was not always enough;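 also: luminescence divided by OD600 gain over 9 h not by final OD600 alone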
Efflux pump inh: inhibitors of Candida efflux pumps in yeast, primary screen, S. cerevisiae, Nile Red, multiplex; S. cerevisiae Candida pump triplex; inhibition, % at 10 µM; 330,000 tested, 0.44% active;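 active = plate passing quality check with inhibition over a set limit, or well fluorescence over plate mean plus 4 SD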;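 also: Nile Red retained in pooled yeast measured as flow cytometry median fluorescence; 0% = buffer negative control and 100% = Enniatin B positive control; higher means more Nile Red kept so more efflux inhibition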
V-ATPase pHluor: regulators of yeast V-ATPase proton pumping, primary screen, pHLuorin cytosolic pH fluorescence; S. cerevisiae; response, % at 10 µM; 350,000 tested, 0.37% active; in the data active = response mostly above about 7.3%, no sharp cut-off; inactive = mostly below about 5.4%; also: actives read high
Mot1-301 SUMO: yeast Mot1-301 growth rescue at high temperature, primary screen, SUMOylation pathway inhibitor project, S. cerevisiae, ATP luminescence, 38.5C; growth rescue, % at 18.8 µM; 320,000 tested, 1% active; AID 2716, 2010; S. cerevisiae Mot1-301 growth rescue; percent above DMSO median, 100 means doubled;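 active = every valid replicate shows activation above 250% relative to neutral control wells; inactive = the rest, any valid replicate at or below 250%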;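 also: OY570 slx delta 5 strain wells were the positive control but not used for scaling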
ATG4B inh: ATG4B protease inhibitors, primary screen, biochemical, fluorescence, uHTS; Cysteine protease ATG4B (Homo sapiens), Q9Y4P1; ATG4B cleavage of LC3-PLA2, NBD-HPC fluorescence, 1 h; inhibition, % at 8.33 µM; 340,000 tested, 0.51% active; AID 504462, 2011; in the data active = inhibition above about 40%
Target sequence (Q9Y4P1 whole entry, looked up): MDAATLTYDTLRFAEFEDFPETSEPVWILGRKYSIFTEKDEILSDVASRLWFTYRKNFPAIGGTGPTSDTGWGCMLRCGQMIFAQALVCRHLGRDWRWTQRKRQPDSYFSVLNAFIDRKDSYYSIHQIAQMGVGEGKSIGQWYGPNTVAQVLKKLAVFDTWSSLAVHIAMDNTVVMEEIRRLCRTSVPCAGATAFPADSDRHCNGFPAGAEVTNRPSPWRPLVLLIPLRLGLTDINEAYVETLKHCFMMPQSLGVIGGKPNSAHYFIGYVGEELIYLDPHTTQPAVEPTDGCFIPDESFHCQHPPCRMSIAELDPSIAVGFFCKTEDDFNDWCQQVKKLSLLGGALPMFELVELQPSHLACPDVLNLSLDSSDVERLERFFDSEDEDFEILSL
Yeast cmpd fluor: counter-screen for efflux pump inhibitors: compound fluorescence; AID 588517; 1,700 tested, 4% active; fluorescence ratio to DMSO, % at 10 µM; S. cerevisiae AD/pABC3, flow cytometry; shares compounds with Efflux pump inh;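 active = fluorescence ratio to DMSO above its plate's cutoff, the plate mean ratio plus 5 SD, cut at about 210% in these data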;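 also: unstained yeast with no Nile Red so the signal is compound autofluorescence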
Mdr1 pump inh: inhibitors of Candida albicans Mdr1 efflux, confirmation, flow cytometry, singleplex, Cherry Pick1 set; inhibition, % at 10 µM; S. cerevisiae AD/CaMDR1, Nile Red efflux; shares compounds with Efflux pump inh; AID 588518, 2011; 1,700 tested, 1% active; in the data active = inhibition above about 26%;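 also: 0% = DMSO vehicle and 100% = reference inhibitor; higher means more Nile Red retained so more efflux inhibition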
CaCdr2 efflux inh: inhibitors of Candida albicans Cdr2 efflux pump, confirmation, S. cerevisiae AD/CaCDR2, flow cytometry, cherry pick 1, singleplex | shares compounds with Efflux pump inh | Nile Red retention ratio vs DMSO, % at 10 µM | AID 588520, 2011 | Nile Red retention | 1,700 tested, 4% active; in the data active = Nile Red retention ratio vs DMSO above about 190%;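 also: higher ratio means more blocking of Cdr2 efflux of the dye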
CaCdr1 efflux inh: inhibitors of Candida albicans Cdr1 efflux pump, confirmation, S. cerevisiae AD/CaCDR1, flow cytometry, cherry pick 1, singleplex | shares compounds with Efflux pump inh | Nile Red efflux | inhibition, % at 10 µM | 1,700 tested, 1% active | AID 588522, 2011;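 active = inhibition above the screen-wide mean plus twice its standard deviation, cut at about 32% in these data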
The depositor's hits bear a star; x = not tested or not shown. Sampled rows, rich in hits. Any-hit rate of the full collection: about 2.5%.

SMILES | AI-2 QS modul | Efflux pump inh | V-ATPase pHluor | Mot1-301 SUMO | ATG4B inh | Yeast cmpd fluor | Mdr1 pump inh | CaCdr2 efflux inh | CaCdr1 efflux inh
Cc1ccc(-n2nc3c(=O)n(CC(=O)NCCc4cccs4)nc(C)c3c2C)cc1 | 15 | 0 | -2 | 1 | -8 | 98 | 0 | 98 | 0
COc1cc(NC(=O)c2cc(-c3ccccc3)nc3c2cnn3C(C)C)cc(OC)c1OC | x | 1.0* | 2 | 15 | -5 | 100 | 0 | 99 | 0
O/N=C/c1ccc(-c2cc(Cl)ccc2Cl)o1 | 15 | 11* | 1 | 9 | -2 | 84 | 0 | 95 | 0
CCc1ccc(C(=O)O)cc1 | 20 | 0 | -2 | 4 | 3 | x | x | x | x
O=C(Nc1sc2c(c1C(=O)O)CCCC2)c1ccccc1Cl | 19 | 0 | -3 | -9 | 38 | x | x | x | x
O=C(Cn1nc(-c2ccccc2)c2ccccc2c1=O)NCCO | 50 | 0 | -2 | 0 | -2 | x | x | x | x
COc1cc2c(cc1OC)CN(c1nc(CN3CCOCC3)nc3sc4c(c13)CCC(C)C4)CC2 (configuration not stated) | 1 | 98* | 1 | 18 | -18 | 100 | 6 | 112 | 82*
Cc1ccc([C@@H]2CC=C(C(=O)O)[C@H](c3ccc(Cl)cc3)N2S(=O)(=O)c2ccc(C)cc2)cc1 | x | 0 | 3 | 4 | 15 | x | x | x | x
Cc1c(CN2CCN(CC(C)C)C(CCO)C2)[nH]c2ccc(Cl)cc12 (configuration not stated) | 4 | 0 | 3 | 11 | 1 | x | x | x | x
O=c1[nH]c(C2CCN(S(=O)(=O)c3ccc4c(c3)OCCO4)CC2)nc2c1nnn2Cc1ccc(F)cc1 | 23 | 2 | 1 | -18 | -14 | 94 | 0 | 102 | 0
O=[N+]([O-])c1ccc(Nc2ccccc2)c2nonc12 | 24 | 0 | 0 | 47 | 2 | x | x | x | x
COc1cc(/C=C2\N=C(c3ccccc3)OC2=O)ccc1OCc1c(C)no[n+]1[O-] | 6 | 10* | -3 | 2 | 32 | 106 | 0 | 136 | 0
Cc1cc(C(=O)N2CCN(c3ccc([N+](=O)[O-])cc3)CC2)n[nH]1 | -5 | 1 | -4 | 0 | 0 | x | x | x | x
CN1CCCC1CCNc1ccc2sc3ccccc3c(=O)c2c1 (configuration not stated) | -7 | 2.0* | 0 | 473 | 6 | 254* | 1 | 96 | 1
COc1ccc(OCC(=O)Nc2ccccc2-c2ccccc2)cc1 | 9 | 0 | 2 | 20 | 3 | x | x | x | x
CCCc1c(C)nc(N2CCN(c3ccccc3OC)CC2)[nH]c1=O | 14 | 0 | 0 | -6 | -3 | x | x | x | x
O=C(/C=C/c1ccc(Br)cc1)c1ccc(NC(=O)c2ccco2)cc1 | 20 | 5.8* | 2 | 9 | -2 | 107 | 0 | 108 | 0
C[C@@H]1COC(=O)[C@@H](CC(=O)OC(C)(C)C)C/C=C\C[C@H](CC(=O)NCCO)C(=O)N1 | x | 0 | 0 | 6 | -13 | x | x | x | x
COc1ccc(CCNC(=O)COc2cc(O)c3c(c2)OC(C)(C)CC3=O)cc1OC | 28 | 0 | 1 | 9 | -23 | x | x | x | x
Cc1cccc2cc(COC(=O)COc3ccccc3)c(=O)[nH]c12 | 21 | 0 | x | -12 | -7 | x | x | x | x
COc1ccc([C@H]2[C@H](C(=O)C(C)(C)C)N3N=Cc4ccccc4C3[C@]23N=C(c2ccccc2)OC3=O)cc1 (some centres not stated) | 20 | 0.8* | 2 | 13 | 0 | 121 | 0 | 129 | 0
COc1ccc2c(-c3ccc(OCCN4CCCCC4)cc3)c(-c3ccccc3OC)sc2c1 | x | 1 | 0 | x | -4 | 100 | 0 | 99 | 0
